Laboratory results taken from PubChem BioAssay.
Unmarked numbers belong to inactive results. For some assays here: Entries with a potency or affinity are not part of this list. The source made the active and inactive calls. Unless noted, no rule for the calls is given here.

Columns and labels:
[1] = antimalarial activity against Dd2 strain (AID 2302;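 active = growth inhibition above 50% at the single 2 µM test dose, taken to imply half-maximal potency below 2 µM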;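 also: 0% = DMSO untreated growth and 100% = chloroquine plus artemisinin killed control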); conditions: P. falciparum Dd2 in RBCs, LDH growth readout, 72 h; at 2 µM; active compounds read high
[2] = HepG2 cytotoxicity, primary screen, cytotoxicity control for P. falciparum antimalarial project, cell-based, ATP luminescence (AID 2303;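 active = inhibition above 50%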;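 also: 0% = DMSO wells and 100% = digitonin-killed cells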); conditions: HepG2 viability, 24-48 h, at 10 µM, active compounds read high
[3] = biological target: L-lactate dehydrogenase (Plasmodium falciparum (isolate CDC / Honduras)) (UniProt Q27743); test: PfLDH activity inhibition – cell lysate, 3D7 strain, counter-screen for P. falciparum growth inhibition project (AID 2304);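 also: 0% = vehicle and 100% = reference inhibitor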; conditions: P. falciparum 3D7 crude extract, LDH APAD/NBT absorbance; at 2 µM; active compounds read high
[4] = inhibition of 3D7 malaria parasite growth – strain 3D7 (AID 2306);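 also: 0% = DMSO wells and 100% = chloroquine plus artemisinin control wells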; conditions: P. falciparum 3D7 erythrocytic growth, LDH absorbance, 72 h; at 2 µM; active compounds read high
[5] = biological target: Calcium-dependent protein kinase 1 (Plasmodium falciparum (isolate 3D7)) (UniProt P62344); test: PfCDPK1 kinase inhibitors, biochemical, TCAMS library (AID 1159585; cut-off not given, nearly all actives have IC50 up to about 0.98 µM;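 also: inhibitors leave more ATP so luminescence rises with inhibition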); conditions: recombinant PfCDPK1, Kinase-Glo ATP depletion luminescence
[6] = biological target: Plasmodium falciparum protein kinase 6 (PK6, PF3D7_1337100) (UniProt Q8IDW1); test: PfPK6 kinase inhibitors, biochemical, TCAMS library (AID 1159586); conditions: recombinant PfPK6, Kinase-Glo ATP depletion luminescence
[7] = biological target: Protein kinase 7 (PK7), Plasmodium falciparum 3D7 (PF3D7_0213400) (UniProt Q7YTF7); test: inhibition of Plasmodium PK7 catalytic activity – biochemical, TCAMS antimalarial set, Kinase-Glo luminescence (AID 1159587); conditions: recombinant PfPK7, Kinase-Glo ATP depletion luminescence
[8] = biological target: Calcium-dependent protein kinase 4 (Plasmodium falciparum (isolate 3D7)) (UniProt Q8IBS5); test: PfCDPK4 kinase inhibitors, biochemical, TCAMS library (AID 1159588; cut-off not given, nearly all actives have IC50 up to about 0.91 µM); conditions: recombinant PfCDPK4, Kinase-Glo ATP depletion luminescence
Calcium-dependent protein kinase 4 (Plasmodium falciparum (isolate 3D7)), sequence (Q8IBS5 whole entry, looked up): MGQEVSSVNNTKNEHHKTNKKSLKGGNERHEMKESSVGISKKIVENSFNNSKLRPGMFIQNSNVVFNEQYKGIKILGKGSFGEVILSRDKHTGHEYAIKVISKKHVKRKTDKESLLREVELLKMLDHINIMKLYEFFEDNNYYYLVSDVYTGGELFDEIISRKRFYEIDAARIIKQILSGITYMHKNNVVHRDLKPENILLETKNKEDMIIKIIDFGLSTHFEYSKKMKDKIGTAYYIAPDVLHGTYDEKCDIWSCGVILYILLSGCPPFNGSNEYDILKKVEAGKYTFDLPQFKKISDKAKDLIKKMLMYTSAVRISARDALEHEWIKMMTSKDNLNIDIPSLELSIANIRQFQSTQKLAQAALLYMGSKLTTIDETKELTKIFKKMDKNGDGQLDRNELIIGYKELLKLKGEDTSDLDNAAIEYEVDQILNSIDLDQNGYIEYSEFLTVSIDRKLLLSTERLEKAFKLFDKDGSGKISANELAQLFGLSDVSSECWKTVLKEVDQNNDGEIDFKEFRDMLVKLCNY

Protein kinase 7 (PK7), Plasmodium falciparum 3D7 (PF3D7_0213400), sequence (Q7YTF7 1-343): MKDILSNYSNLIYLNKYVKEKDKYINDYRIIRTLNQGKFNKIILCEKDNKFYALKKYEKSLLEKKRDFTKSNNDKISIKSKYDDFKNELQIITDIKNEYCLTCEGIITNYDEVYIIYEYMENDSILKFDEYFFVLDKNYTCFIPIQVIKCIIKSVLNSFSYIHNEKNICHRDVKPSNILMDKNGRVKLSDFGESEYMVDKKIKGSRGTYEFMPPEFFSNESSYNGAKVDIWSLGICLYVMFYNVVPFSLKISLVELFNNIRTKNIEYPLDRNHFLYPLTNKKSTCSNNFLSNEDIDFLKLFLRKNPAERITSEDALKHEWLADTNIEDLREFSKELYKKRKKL
L-lactate dehydrogenase (Plasmodium falciparum (isolate CDC / Honduras)), sequence (Q27743 whole entry, looked up): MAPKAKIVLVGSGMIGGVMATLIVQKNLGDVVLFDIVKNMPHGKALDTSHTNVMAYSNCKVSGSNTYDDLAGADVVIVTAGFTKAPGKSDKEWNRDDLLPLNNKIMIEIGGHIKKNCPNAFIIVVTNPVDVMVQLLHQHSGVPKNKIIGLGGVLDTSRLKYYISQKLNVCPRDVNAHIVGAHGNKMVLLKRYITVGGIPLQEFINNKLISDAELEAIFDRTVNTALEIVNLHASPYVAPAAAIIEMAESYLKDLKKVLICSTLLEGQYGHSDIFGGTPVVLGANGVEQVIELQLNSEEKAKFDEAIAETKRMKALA
Calcium-dependent protein kinase 1 (Plasmodium falciparum (isolate 3D7)), sequence (P62344 whole entry, looked up): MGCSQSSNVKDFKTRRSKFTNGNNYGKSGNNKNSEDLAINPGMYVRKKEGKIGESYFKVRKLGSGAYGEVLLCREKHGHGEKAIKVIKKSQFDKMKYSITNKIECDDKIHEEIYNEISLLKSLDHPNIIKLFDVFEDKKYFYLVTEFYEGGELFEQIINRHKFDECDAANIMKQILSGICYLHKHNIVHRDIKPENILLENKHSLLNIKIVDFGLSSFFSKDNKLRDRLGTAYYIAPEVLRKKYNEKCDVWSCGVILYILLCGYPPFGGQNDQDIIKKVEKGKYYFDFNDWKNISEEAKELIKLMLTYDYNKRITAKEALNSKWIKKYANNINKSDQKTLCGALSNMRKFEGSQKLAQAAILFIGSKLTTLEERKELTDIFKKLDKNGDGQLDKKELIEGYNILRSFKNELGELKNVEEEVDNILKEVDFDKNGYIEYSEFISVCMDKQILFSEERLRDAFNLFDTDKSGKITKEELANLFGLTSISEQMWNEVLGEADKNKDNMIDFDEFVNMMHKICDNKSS
Plasmodium falciparum protein kinase 6 (PK6, PF3D7_1337100), sequence (Q8IDW1 1-305): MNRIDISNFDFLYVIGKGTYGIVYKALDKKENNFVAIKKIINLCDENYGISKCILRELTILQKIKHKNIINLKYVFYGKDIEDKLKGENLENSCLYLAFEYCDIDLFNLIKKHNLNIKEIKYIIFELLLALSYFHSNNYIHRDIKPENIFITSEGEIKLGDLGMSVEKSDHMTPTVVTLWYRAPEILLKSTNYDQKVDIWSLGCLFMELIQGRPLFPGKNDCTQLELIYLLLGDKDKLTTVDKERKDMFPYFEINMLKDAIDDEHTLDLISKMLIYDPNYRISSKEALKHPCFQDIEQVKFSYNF

| SMILES | growth inhibition [1] | inhibition [2] | inhibition [3] | growth inhibition [4] | outcome [5] | outcome [6] | outcome [7] | outcome [8] |
| --- | --- | --- | --- | --- | --- | --- | --- | --- |
| COc1c(C2CCN(CCCCNC(=O)c3oc(-c4ccc(Cl)cc4)cc3CO)CC2)ccc2c1CCCC2 | 95% (active) | 80% (active) | 4% | 102% (active) | inactive | inactive | inactive | inactive |
| Clc1ccc(Cc2nc3ccccc3[nH]2)cc1Cl | 2% | 5% | 0% | 98% (active) | inactive | inactive | inactive | inactive |
| CN(Cc1ccc(-c2ccc(C(F)(F)F)cc2)cc1)C(=O)Cn1c(CCc2cccc(F)c2F)cc(=O)c2ccc(OCCCN3CCCCC3)cc21 | 90% (active) | 79% (active) | 5% | 103% (active) | inactive | inactive | inactive | inactive |
| CC1CCCN1Cc1ccc(-c2ccc3c(=O)cc(CCc4cccc(F)c4F)n(CC(=O)N(C)Cc4ccc(-c5ccc(C(F)(F)F)cc5)cc4)c3n2)cc1 (stereo not given) | 91% (active) | 0% | 3% | 102% (active) | inactive | inactive | inactive | inactive |
| CC(C)c1ccc(NC(=O)c2ccc(C(=O)NC3CCN(Cc4ccsc4)C3)cc2)cc1 (stereo not given) | 28% | 17% | -2% | 82% (active) | inactive | inactive | inactive | inactive |
| OC(CN(Cc1ccccc1)Cc1ccccc1)Cn1c2ccc(Cl)cc2c2cc(Cl)ccc21 (stereo not given) | 95% (active) | 5% | 6% | 89% (active) | inactive | inactive | inactive | inactive |
| Cc1noc(C)c1-c1ccc2c(Nc3ccccc3C(C)(C)C)c(C(=O)NCc3ccccc3)cnc2c1 | 89% (active) | 20% | -1% | 99% (active) | inactive | inactive | inactive | inactive |
| O=C(Nc1ccc(OC2CCN(Cc3ccccc3)C2)c(Cl)c1)c1ccsc1 (stereo not given) | 75% (active) | 12% | 1% | 93% (active) | inactive | inactive | inactive | inactive |
| CCCNCc1ccc(-c2ccc(CN(CCOC)C(=O)Cc3cccnc3)cc2)nc1 | 13% | 10% | -1% | 92% (active) | inactive | inactive | inactive | inactive |
| NC1=NC(Cc2ccccc2)(c2ccncc2)C(=O)N1CCCc1ccccc1 (stereo not given) | 1% | 1% | 3% | 86% (active) | inactive | inactive | inactive | inactive |
| COc1ccc(CN2CCCC(Nc3ccc(F)c(F)c3)C2)c(O)c1 (stereo not given) | 83% (active) | 14% | 3% | 95% (active) | inactive | inactive | inactive | inactive |
| O=C(Nc1nc2ccc(Cl)cc2s1)c1csnn1 | 99% (active) | 15% | 3% | 96% (active) | inactive | inactive | inactive | inactive |
| O=C(Nc1cccc(C(F)(F)F)c1)Nc1ccc(Cl)c(C(F)(F)F)c1 | 99% (active) | -4% | -6% | 99% (active) | inactive | inactive | inactive | inactive |
| COc1ccc(C=CC(=O)NC(=O)c2ccccc2OC(=O)c2ccccc2)cc1OC | 90% (active) | 12% | 5% | 87% (active) | inactive | inactive | inactive | inactive |
| COc1ccc(Cl)cc1N1CCN(CCCNC(=O)c2ccc(-c3nc4cc(Cl)c(C)cc4[nH]3)s2)CC1 | 97% (active) | -1% | 1% | 102% (active) | inactive | inactive | inactive | inactive |
| Oc1ccc2[nH]c(-c3cccc(F)c3)nc2c1CNCc1ccccc1 | 55% (active) | 29% | -2% | 92% (active) | inactive | inactive | inactive | inactive |
| O=C(Nc1ccc(Cl)c(Cl)c1)Nc1ccc2nccc(N3CCNCC3)c2c1 | 62% (active) | 18% | -6% | 99% (active) | inactive | inactive | inactive | inactive |
| NC(N)=NN=Cc1ccccc1OCc1ccccc1Cl | 30% | 14% | 5% | 101% (active) | inactive | inactive | inactive | inactive |
| CO/C(=C\C=C\c1cc2cc(Cl)c(Cl)cc2[nH]1)C(=O)NCCCN1CCN(c2cccc(OCC(=O)Nc3cccc(C(=O)c4ccccc4)c3)c2)CC1 | 88% (active) | 48% | 2% | 94% (active) | inactive | inactive | inactive | inactive |
| O=S(=O)(NCCN1CCCC1)c1cccc(-c2ccc(CNC3Cc4ccccc4C3)cc2)c1 | 74% (active) | 79% (active) | -4% | 99% (active) | inactive | inactive | inactive | inactive |

| SMILES | growth inhibition [1] | inhibition [2] | inhibition [3] | growth inhibition [4] | outcome [5] | outcome [6] | outcome [7] | outcome [8] |
| --- | --- | --- | --- | --- | --- | --- | --- | --- |
| NC(=O)c1cccc(CNCc2ccc(-c3cccc(-c4nc5ccccc5[nH]4)c3)cc2)c1 | 94% (active) | 29% | 3% | 101% (active) | inactive | inactive | inactive | inactive |
| CN(C)C1CCN(Cc2ccc(N3CCN(Cc4cccc5[nH]ccc45)CC3)nc2)CC1 | 17% | 11% | -2% | 80% (active) | inactive | inactive | inactive | inactive |
| O=C(Nc1ccc(OC2CCN(Cc3ccccc3)CC2)c(Cl)c1)c1ccsc1 | 92% (active) | 3% | 4% | 87% (active) | inactive | inactive | inactive | inactive |
| CCNC(=O)N1CCc2ccc(Oc3nc(NCc4ccccc4OC)ncc3C)cc2CC1 | 76% (active) | -9% | -9% | 83% (active) | inactive | inactive | inactive | inactive |
| C=CCc1c(C(=O)NCC23CC4CC(CC(C4)C2)C3)[nH]c2ccccc2c1=O | 79% (active) | 40% | 2% | 86% (active) | inactive | inactive | inactive | inactive |
| CCCCCN1CCCCC(NS(=O)(=O)c2ccc(C(=O)Nc3ccc(C(F)(F)F)cc3)cc2)C1 (stereo not given) | -4% | 34% | -2% | 89% (active) | inactive | inactive | inactive | inactive |
| COc1cc2ncnc(Nc3ccc4nc(-c5ccccc5)[nH]c4c3)c2cc1OC | 32% | 15% | -5% | 92% (active) | inactive | inactive | inactive | inactive |
| Cn1ncc2ccc(Nc3nccc(-c4ccc5c(c4)c(N)nn5C)n3)cc21 | 96% (active) | 48% | -2% | 99% (active) | inactive | inactive | inactive | inactive |
| Cc1nc(NCCCn2ccnc2)cc(-c2cncc(-c3ccc(OC(F)(F)F)cc3)c2)n1 | 11% | 2% | 2% | 99% (active) | inactive | inactive | inactive | inactive |
| O=C(N[C@@H](Cc1ccccc1)[C@H](O)CNC1CCCc2ccccc21)c1cc(C2CCCC2)cc(N2CCCC2=O)c1 (stereo not given in full) | 99% (active) | 31% | -7% | 97% (active) | inactive | inactive | inactive | inactive |
| Cc1ccc(S(=O)(=O)N2CCN(C(=O)c3cc(-c4cccs4)[nH]n3)CC2)c(C)c1 | 81% (active) | -1% | -1% | 85% (active) | inactive | inactive | inactive | inactive |
| CC(=O)Nc1ncc(C(=O)Nc2cccc(-c3ccc(-c4nc5ccccc5[nH]4)cc3)c2)s1 | 66% (active) | 12% | -9% | 101% (active) | inactive | inactive | inactive | inactive |
| CC1CCC2(CC1)N=C(N)N=C(N)N2OCc1cc2ccccc2c2ccccc12 (stereo not given) | 41% | 27% | -2% | 97% (active) | inactive | inactive | inactive | inactive |
| Cc1nnsc1C(=O)Nc1cccc(-c2cccc(-c3nc4c(C)cccc4[nH]3)c2)c1 | 80% (active) | 22% | 4% | 99% (active) | inactive | inactive | inactive | inactive |
| O=C(Nc1ccc(OC2CCN(Cc3ccc(F)cc3)CC2)c(Cl)c1)c1ccoc1 | 90% (active) | -2% | 2% | 89% (active) | inactive | inactive | inactive | inactive |
| COc1cc(NCC(O)CNc2cc(Cl)nc3ccccc23)nc2ccccc12 (stereo not given) | 99% (active) | 17% | -2% | 99% (active) | inactive | inactive | inactive | inactive |
| Cc1cccc(-c2nc3cc(NC(=O)c4ccc([N+](=O)[O-])o4)ccc3o2)c1 | 73% (active) | 8% | 4% | 94% (active) | inactive | inactive | inactive | inactive |
| O=C(NC1CCCCC1)N(Cc1cccc(-c2ccc(CNCc3ccc4c(c3)OCO4)cc2)c1)C1CCN(Cc2ccccc2)CC1 | 59% (active) | 13% | -9% | 92% (active) | inactive | inactive | inactive | inactive |
| O=C(NCCCCN1CCC(c2ccc3c(c2OCCO)CCCC3)CC1)c1ccc2oc(-c3ccc(C(F)(F)F)cc3)cc2c1 | 56% (active) | 54% (active) | 4% | 93% (active) | inactive | inactive | inactive | inactive |
| COc1ccccc1N1CCN(CCCCNC(=O)c2ccc(NC(=O)c3ccc(C(F)(F)F)cc3)cc2)CC1 | 37% | 25% | 0% | 100% (active) | inactive | inactive | inactive | inactive |
